The nature of test [1]: qHTS assay to identify small molecule antagonists of the thyroid receptor (TR) signaling pathway - cell viability counter screen (AID 743064). Note: nearly all actives have a fitted effect of over 50% in size. Note: potency is the fitted concentration of half-maximal effect. Summed up:
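GH3.TRE-Luc rat pituitary cells carrying a TRE-luciferase reporter were treated with compound plus 1 nM T3 (final) for 23.5 h at 37 °C. Viability was then read in the same wells by CellTiter-Fluor fluorescence after a further 30 min.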
Background: qHTS replaces the single test concentration by a dilution series.

Test [2] in a line: qHTS assay to identify small molecule antagonists of the thyroid receptor (TR) signaling pathway (AID 743065). Note: nearly all actives have a fitted effect of over 55% in size. Note: potency is the fitted concentration of half-maximal effect. In a few lines: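 GH3.TRE-Luc rat pituitary cells (two TREs driving luciferase) were dosed with compound, then stimulated with 1 nM T3 (final) for 23.5 h at 37 C. ONE-Glo luminescence was the read-out, with CellTiter-Fluor fluorescence as the cytotoxicity counter-screen.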

Test [3] concerns thyroid hormone receptor (rat, GH3 cells). As to the kind of experiment: qHTS assay to identify small molecule agonists of the thyroid receptor (TR) signaling pathway (AID 743066; calls by dose curve; note: potency is the fitted concentration of half-maximal effect).
For test [4], the target named is Estrogen receptor (Homo sapiens) (UniProt P03372). The experiment in a line: qHTS assay to identify small molecule antagonists of the estrogen receptor alpha (ER-alpha) signaling pathway (AID 743069; active = well fitted curve in the direction sought with a large enough effect in the signal ratio in the repeat runs, not every such curve was filed as active; inconclusive = weak or mixed curves, or effect the other way; inactive = no such curve, though single readings can be large or run the other way; the % refers to the signal ratio). Summed up: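 Reporter cells (ER-alpha-bla, HEK293 background) are conditioned overnight in stripped-serum medium (2% charcoal-stripped FBS). Compound and 17beta-estradiol exposure runs 18 hr at 37C, 5% CO2.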

Test [5] can be described thus: qHTS assay to identify small molecule antagonists of the estrogen receptor alpha (ER-alpha) signaling pathway - cell viability counter screen (AID 743074; calls by dose curve;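 note: HEK293 cells carrying ER-alpha-UAS-bla reporter stimulated with 17beta-estradiol; nearly all actives have a fitted effect of over 45% in size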; note: potency is the fitted concentration of half-maximal effect).
Test [6] concerns the target Estrogen receptor (Homo sapiens) (UniProt P03372). As to the kind of experiment: qHTS assay to identify small molecule agonists of the estrogen receptor alpha (ER-alpha) signaling pathway (AID 743075; calls by dose curve;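 note: HEK293 GripTite cells with ER-alpha and UAS-driven beta-lactamase reporter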; note: potency is the fitted concentration of half-maximal effect).
Test [7] shares this target. The experiment in a line: qHTS assay to identify small molecule agonists of the estrogen receptor alpha (ER-alpha) signaling pathway using the BG1 cell line (AID 743079). Note: nearly all actives have a fitted effect of over 20% in size. Note: potency is the fitted concentration of half-maximal effect.
Test [8] can be described thus: qHTS assay to identify small molecule antagonists of the estrogen receptor alpha (ER-alpha) signaling pathway using the BG1 cell line (AID 743080; calls by dose curve;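 note: BG1 cells stimulated with 17beta-estradiol alongside compound; series mostly up to about 70 µM; nearly all actives have a fitted effect of over 25% in size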). In a few lines: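 Seeding, 24 h rest, compound transfer from DMSO, 17beta-estradiol addition, 21.5 h incubation, CellTiter-Fluor (30 min, 37 C), then ONE-Glo (30 min, room temperature): this sequence was run on BG1-Luc-4E2 reporter cells.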

Test [9] in a line: qHTS assay to identify small molecule antagonists of the estrogen receptor alpha (ER-alpha) signaling pathway using the BG1 cell line - cell viability counter screen (AID 743081).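 Note: compound given together with 17beta-estradiol as the ER stimulus; series mostly up to about 70 µM; nearly all actives have a fitted effect of over 45% in size.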
Test [10] addresses Aromatase (Homo sapiens) (UniProt P11511). As to the kind of experiment: qHTS assay to identify aromatase inhibitors (AID 743083). Note: series mostly up to about 70 µM; nearly all actives have a fitted effect of over 55% in size.

Several values for one entry are separate records, joined by “and”; a condition that tells them apart may be missing. Identical values can stand only once. The source holds several records for some structures; these can differ, active in one and inactive in another. Activity calls are given as the source filed them. Unless noted, calls come from the whole dose curve; as a rule, active = well fitted curve in the direction sought with a large enough effect in the repeat runs; inconclusive = weak or mixed curves; inactive = no such curve, though single readings can be large; an effect the other way counts as inactive or inconclusive.

Aromatase (Homo sapiens), sequence (P11511 whole entry, looked up): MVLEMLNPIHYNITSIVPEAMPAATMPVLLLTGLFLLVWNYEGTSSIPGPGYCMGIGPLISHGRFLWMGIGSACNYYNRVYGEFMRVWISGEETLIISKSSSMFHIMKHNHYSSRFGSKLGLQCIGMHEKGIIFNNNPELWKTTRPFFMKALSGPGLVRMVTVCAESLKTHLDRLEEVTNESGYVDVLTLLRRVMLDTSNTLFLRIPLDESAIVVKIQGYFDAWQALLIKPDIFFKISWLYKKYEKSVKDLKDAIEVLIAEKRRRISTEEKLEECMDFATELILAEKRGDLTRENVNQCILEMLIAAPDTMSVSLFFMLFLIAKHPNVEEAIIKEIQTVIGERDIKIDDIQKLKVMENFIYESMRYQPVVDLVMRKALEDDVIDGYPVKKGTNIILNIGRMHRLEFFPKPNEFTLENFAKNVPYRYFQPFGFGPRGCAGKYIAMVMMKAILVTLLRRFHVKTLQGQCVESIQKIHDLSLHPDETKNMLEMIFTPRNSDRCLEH
Estrogen receptor (Homo sapiens), sequence (P03372 whole entry, looked up): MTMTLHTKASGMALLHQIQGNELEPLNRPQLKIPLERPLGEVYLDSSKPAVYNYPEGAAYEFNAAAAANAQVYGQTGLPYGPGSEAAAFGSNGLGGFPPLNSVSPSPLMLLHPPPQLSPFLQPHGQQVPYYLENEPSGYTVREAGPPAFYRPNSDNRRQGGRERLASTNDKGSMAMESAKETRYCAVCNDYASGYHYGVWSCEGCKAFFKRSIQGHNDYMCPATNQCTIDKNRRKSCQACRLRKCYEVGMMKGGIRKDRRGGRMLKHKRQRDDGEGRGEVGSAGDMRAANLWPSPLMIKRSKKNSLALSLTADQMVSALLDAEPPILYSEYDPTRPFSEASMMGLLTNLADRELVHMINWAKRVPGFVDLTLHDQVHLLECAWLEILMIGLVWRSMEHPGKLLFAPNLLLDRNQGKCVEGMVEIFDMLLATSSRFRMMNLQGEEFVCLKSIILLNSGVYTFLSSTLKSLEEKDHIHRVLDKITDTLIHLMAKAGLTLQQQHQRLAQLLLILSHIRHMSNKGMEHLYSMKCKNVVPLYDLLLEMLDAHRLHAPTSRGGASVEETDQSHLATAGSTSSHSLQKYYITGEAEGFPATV

Consider `CN[C@@H](C)[C@H](O)c1ccccc1`, for which the Potency result in [1], in [2], in test [3], in [4], in [5] and in test [6] was “inactive” throughout. Further, the Potency result in test [8], in test [9] and in test [10] was “inactive” each time. Besides, the Potency in test [7] was 26.6 µM (active).
For `C=CCOCC1CO1` (stereo unspecified), the Potency result in test [1], in [2], in [3], in test [4], in test [5] and in test [6] was “inactive” throughout. The Potency entry in test [7], in test [8], in test [9] and in [10] was “inactive” each time.
Consider `CCCCCBr`, for which the Potency entry in test [1], in [2], in [3], in test [4], in test [5] and in test [6] was “inactive” throughout. The Potency entry in [7], in test [8], in test [9] and in test [10] was “inactive” each time.
As for `CCCC(C)(COC(N)=O)COC(=O)NC(C)C` (stereo unspecified), the Potency result in test [1], in test [2], in [3], in test [4], in [5] and in test [6] was “inactive” in each case. Further, the Potency entry in [7], in test [8], in test [9] and in test [10] was “inactive” each time.
For the compound `CCCN(CCC)c1c([N+](=O)[O-])cc(C(C)C)cc1[N+](=O)[O-]`, the Potency in test [1] and in test [2] was 61.1 µM (active) each time. The Potency result in [3], in test [4], in test [5], in test [6], in [7] and in test [8] was “inactive” each time. The Potency entry in test [9] and in test [10] was “inactive” throughout.
For `CC(O)CN1CCN(CC(=O)[O-])CCN(CC(=O)[O-])CCN(CC(=O)[O-])CC1.[Gd+3]` (stereo unspecified), the Potency entry in test [1], in test [2], in [3], in test [4], in test [8] and in test [9] was “inactive” throughout. Moreover, in test [10], the Potency entry is “inactive”. Also, the Potency result in test [5] is “inactive and 21.3 µM (active)”; in [6], “inactive and 23.9 µM [inconclusive] (active)”; in [7], “inactive and 5.31 µM (active)”.
As to `C[C@H]1O[C@H](OC2[C@@H](O)[C@@H](O)C(O)[C@H](O)[C@H]2O)[C@@H](N)C[C@@H]1N=C(N)C(=O)O` (stereo partly specified), the Potency result in test [1], in test [2], in [3], in [4], in test [5] and in test [6] was “inactive” in each case. Also, the Potency entry in test [7], in test [8], in test [9] and in [10] was “inactive” in each case.
Regarding `CC(C)(C)c1ccc(CCOc2ncnc3ccccc23)cc1`, the Potency entry in test [1], in test [2], in test [3], in [4], in test [5] and in test [6] was “inactive” throughout. Besides, the Potency result in test [7], in [8], in test [9] and in test [10] was “inactive” each time.
On to `COc1ccc(C(O)(c2cncnc2)C2CC2)cc1` (stereo unspecified), for which the Potency result in [1], in [2], in test [3], in test [4], in [5] and in test [6] was “inactive” in each case. The Potency entry in test [7], in test [8], in test [9] and in test [10] was “inactive” in each case.
For `O=C(Cc1ccccc1)OCCc1ccccc1`, the Potency entry in test [1], in test [2], in test [3], in test [4], in test [5] and in [6] was “inactive” each time. For the same compound, the Potency result in [7], in test [8], in [9] and in [10] was “inactive” throughout.
Consider `Clc1ccccc1`, for which the Potency entry in [1], in test [2], in [3], in [4], in test [5] and in [6] was “inactive” throughout. In addition, the Potency result in [7], in [8], in test [9] and in [10] was “inactive” each time.
Take `CON(C)C(=O)Nc1ccc(Cl)cc1`: the Potency entry in test [1], in test [2], in [3], in [4], in test [5] and in [6] was “inactive” in each case. Also, the Potency result in test [7], in [8], in test [9] and in test [10] was “inactive” in each case.
As for `CCOP(=S)(S)OCC`, the Potency entry in test [1], in [2], in test [3], in test [4], in test [5] and in test [6] was “inactive” in each case. Also, the Potency result in test [7], in test [8], in [9] and in test [10] was “inactive” throughout.
Consider `O=[N+]([O-])c1cc(Cl)c(Cl)cc1Cl`, for which the Potency entry in test [1], in test [2], in test [3], in test [4], in test [5] and in [6] was “inactive” throughout. In addition, the Potency result in test [7], in test [9] and in test [10] was “inactive” throughout.
For the compound `CC(C)(c1ccccc1)c1cc(-n2nc3ccccc3n2)c(O)c(C(C)(C)c2ccccc2)c1`, the Potency result in [1], in test [2], in [3], in [4], in test [5] and in test [6] was “inactive” in each case. Further, the Potency result in test [7], in test [8], in [9] and in test [10] was “inactive” throughout.
With `Oc1cccc(Cl)c1`, the Potency entry in test [1], in test [2], in [3], in [4], in test [5] and in [6] was “inactive” throughout. The Potency result in [7], in test [8], in [9] and in test [10] was “inactive” throughout.
Take `Cc1cnc(C2=NC(C)(C(C)C)C(=O)N2)c(C(=O)O)c1` (stereo unspecified): the Potency entry in [1], in test [2], in test [3], in test [4], in [5] and in test [6] was “inactive” each time. In addition, the Potency entry in test [8], in test [9] and in test [10] was “inactive” throughout.
Consider `Clc1ccc(Cl)c(Cl)c1`, for which the Potency entry in test [1], in test [2], in [5], in test [9] and in test [10] was “inactive” in each case. In [3], the Potency result is “inactive and 30.6 µM (active)”.
As for `COc1cc(C[C@@H](C)N)c(OC)cc1Br`, the Potency was 62.8 µM (active) in [1] and 56 µM (active) in test [2]. Further, the Potency entry in test [3], in [4], in test [6], in test [7], in test [8] and in test [9] was “inactive” throughout.
With `C[N+](C)(C)CCOC(=O)C(O)(c1ccccc1)c1ccccc1`, the Potency entry in test [1], in test [2], in test [3], in [5], in test [9] and in test [10] was “inactive” throughout.
In the case of `O=C=NC1CCCCC1`, the Potency entry in test [1], in test [2], in test [3], in test [4], in test [5] and in [6] was “inactive” throughout. In addition, the Potency entry in test [9] and in test [10] was “inactive” in each case. Further, the Potency in test [7] is 12.2 µM (active).
`NP(N)(=O)NC(=O)c1ccc(F)cc1`: the Potency result in test [1], in test [2], in [3], in test [4], in test [5] and in [6] was “inactive” throughout. Besides, the Potency result in test [8], in test [9] and in [10] was “inactive” in each case.

The values above are taken from PubChem BioAssay (Tox21).
